Data reported in PubChem BioAssay (EPA / NIEHS).
Active and inactive are the calls of the source. Rule for the calls: active = hit-call score of the fitted dose curve at least 0.9, where 1 is the maximum; inactive = score below 0.9.

Assays:
[1] = ATG_CRE_CIS: Attagene CIS-FACTORIAL HepG2 Assay for human cAMP Responsive Element (CRE) binding protein 3 (AID 2282926); settings: HepG2 CRE cis-reporter, Attagene multiplexed mRNA; actives raise or lower the signal
Procedure, shortened: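 Liver-derived HepG2, transfected with a CRE-containing reporter panel, exposed 24 h; transcript levels sized and quantified by capillary electrophoresis of labelled amplicons; signal changes either way referenced to vehicle.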

[2] = target: CCAAT/enhancer-binding protein beta (Homo sapiens) (UniProt P17676); experiment: ATG_C_EBP_CIS: Attagene CIS-FACTORIAL HepG2 Assay for human CCAAT/Enhancer Binding Protein (C/EBP) beta (AID 2282927); settings: HepG2 Attagene cis-factorial transcription factor reporter; actives raise or lower the signal
Procedure, shortened: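 HepG2, transient MRTU transfection, 24 h treatment. RT-PCR plus CE fluorescence; DMSO negative control, bidirectional fit.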

[3] = ATG_CMV_CIS: Attagene CIS-FACTORIAL HepG2 Assay for human CMV (Internal Marker) (AID 2282928); settings: HepG2 CMV promoter reporter, transcription factor profiling; actives raise or lower the signal;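 note: endpoint acts as a background internal control marker rather than a target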
Procedure, shortened: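 Reporter transcripts from transfected HepG2 cells are isolated after 24 h of chemical dosing, reverse-transcribed and amplified. Fragments labeled with 6-FAM are cut with HpaI and quantified by capillary electrophoresis; DMSO defines baseline.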

[4] = ATG_DR4_LXR_CIS: Attagene CIS-FACTORIAL HepG2 Assay for human Liver X Receptor (LXR), DR4 submotif (AID 2282929); settings: HepG2 Attagene DR4 cis-reporter, mRNA transcription; actives raise or lower the signal
Procedure, shortened: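 The endpoint is DR4-element-driven reporter transcripts after 24 h chemical exposure of transfected HepG2 cells. These were measured via RT-PCR and capillary electrophoresis, and gain or loss of signal was fitted relative to DMSO controls.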

[5] = target: Aryl hydrocarbon receptor (Homo sapiens) (UniProt P35869); experiment: ATG_Ahr_CIS: Attagene CIS-FACTORIAL HepG2 Assay for human Aryl Hydrocarbon Receptor (Ahr) (AID 2282930); settings: HepG2 AhR cis-factorial reporter transcription; actives raise or lower the signal
Procedure, shortened: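 Endogenous factor activity is tracked through cis-promoter reporter units transfected into HepG2 cells. Transcript levels at 24 h are read by fluorescent RT-PCR and capillary electrophoresis, with activity in either direction scored relative to DMSO.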

[6] = ATG_AP_1_CIS: Attagene CIS-FACTORIAL HepG2 Assay for human Activator Protein 1 (AP-1) (AID 2282931); settings: HepG2 Attagene cis-factorial AP-1 reporter mRNA; actives raise or lower the signal
Procedure, shortened: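 Readout is reporter transcript level from endogenous transcription factor activity, quantified by RT-PCR with fluorescent primer extension and capillary electrophoresis. Transiently transfected HepG2 cells, 24 h exposure. Curves fitted both directions versus DMSO.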

[7] = ATG_AP_2_CIS: Attagene CIS-FACTORIAL HepG2 Assay for human Activator Protein 2 (AP-2) (AID 2282932); settings: HepG2 AP-2 cis-reporter, Attagene transcription factor profiling; actives raise or lower the signal
Procedure, shortened: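 Read-out: fluorescent reporter mRNA via RT-PCR and capillary electrophoresis, 24 h post-dose in transiently transfected HepG2. Endogenous factors drive cis-promoter reporters; gain or loss of signal fitted bidirectionally against DMSO.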

[8] = ATG_BRE_CIS: Attagene CIS-FACTORIAL HepG2 Assay for human Bone Morphogenetic Protein (BMP) Response Element (BRE) (AID 2282933); settings: HepG2 BMP response element reporter, Attagene transcription factor profiling; actives raise or lower the signal
Procedure, shortened: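 Read-out: reporter mRNA induction quantified by RT-PCR and capillary electrophoresis after 24 h chemical exposure of transfected HepG2 cells. Endogenous factor activity on the BMP response element; gain or loss fitted against DMSO baseline.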

[9] = target: Retinoic acid receptor alpha (Homo sapiens) (UniProt P10276); experiment: ATG_DR5_RAR_CIS: Attagene CIS-FACTORIAL HepG2 Assay for human Retinoic Acid Receptor Alpha (RARE), DR5 submotif (AID 2282934); settings: HepG2 Attagene cis-factorial RARE DR5 reporter, mRNA; actives raise or lower the signal;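 for AC50: reporter responds to endogenous RAR alpha beta and gamma in HepG2 not RARA alone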
Procedure, shortened: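 After 24 h of chemical exposure, transiently transfected HepG2 cells were lysed for total RNA; the DR5-regulated reporter transcript was quantified via RT-PCR and capillary electrophoresis, with activity fitted bidirectionally against DMSO.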

Measured: AC50

Sequence of Retinoic acid receptor alpha (Homo sapiens) (P10276 whole entry, looked up): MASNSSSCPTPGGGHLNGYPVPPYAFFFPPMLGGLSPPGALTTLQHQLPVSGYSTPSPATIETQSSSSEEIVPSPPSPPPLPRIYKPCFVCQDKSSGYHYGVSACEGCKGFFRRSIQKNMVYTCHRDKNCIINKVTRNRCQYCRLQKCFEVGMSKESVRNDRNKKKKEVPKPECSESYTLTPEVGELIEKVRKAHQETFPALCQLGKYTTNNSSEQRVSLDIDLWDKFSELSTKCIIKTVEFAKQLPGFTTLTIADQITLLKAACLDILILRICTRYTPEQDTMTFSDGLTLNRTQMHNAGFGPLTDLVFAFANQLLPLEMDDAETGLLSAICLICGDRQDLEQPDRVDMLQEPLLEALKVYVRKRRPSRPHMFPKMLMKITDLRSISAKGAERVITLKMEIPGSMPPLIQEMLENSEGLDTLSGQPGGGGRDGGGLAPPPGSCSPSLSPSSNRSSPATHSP
Sequence of CCAAT/enhancer-binding protein beta (Homo sapiens) (P17676 whole entry, looked up): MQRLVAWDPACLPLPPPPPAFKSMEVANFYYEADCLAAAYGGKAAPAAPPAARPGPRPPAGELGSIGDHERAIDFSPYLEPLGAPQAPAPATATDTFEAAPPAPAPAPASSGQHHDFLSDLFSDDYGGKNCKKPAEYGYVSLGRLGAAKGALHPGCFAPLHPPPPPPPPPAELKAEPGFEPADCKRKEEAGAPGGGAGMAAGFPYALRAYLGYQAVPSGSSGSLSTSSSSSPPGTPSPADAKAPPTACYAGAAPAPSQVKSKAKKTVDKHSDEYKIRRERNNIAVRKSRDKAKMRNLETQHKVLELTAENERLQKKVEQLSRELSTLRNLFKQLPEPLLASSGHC
Sequence of Aryl hydrocarbon receptor (Homo sapiens) (P35869 whole entry, looked up): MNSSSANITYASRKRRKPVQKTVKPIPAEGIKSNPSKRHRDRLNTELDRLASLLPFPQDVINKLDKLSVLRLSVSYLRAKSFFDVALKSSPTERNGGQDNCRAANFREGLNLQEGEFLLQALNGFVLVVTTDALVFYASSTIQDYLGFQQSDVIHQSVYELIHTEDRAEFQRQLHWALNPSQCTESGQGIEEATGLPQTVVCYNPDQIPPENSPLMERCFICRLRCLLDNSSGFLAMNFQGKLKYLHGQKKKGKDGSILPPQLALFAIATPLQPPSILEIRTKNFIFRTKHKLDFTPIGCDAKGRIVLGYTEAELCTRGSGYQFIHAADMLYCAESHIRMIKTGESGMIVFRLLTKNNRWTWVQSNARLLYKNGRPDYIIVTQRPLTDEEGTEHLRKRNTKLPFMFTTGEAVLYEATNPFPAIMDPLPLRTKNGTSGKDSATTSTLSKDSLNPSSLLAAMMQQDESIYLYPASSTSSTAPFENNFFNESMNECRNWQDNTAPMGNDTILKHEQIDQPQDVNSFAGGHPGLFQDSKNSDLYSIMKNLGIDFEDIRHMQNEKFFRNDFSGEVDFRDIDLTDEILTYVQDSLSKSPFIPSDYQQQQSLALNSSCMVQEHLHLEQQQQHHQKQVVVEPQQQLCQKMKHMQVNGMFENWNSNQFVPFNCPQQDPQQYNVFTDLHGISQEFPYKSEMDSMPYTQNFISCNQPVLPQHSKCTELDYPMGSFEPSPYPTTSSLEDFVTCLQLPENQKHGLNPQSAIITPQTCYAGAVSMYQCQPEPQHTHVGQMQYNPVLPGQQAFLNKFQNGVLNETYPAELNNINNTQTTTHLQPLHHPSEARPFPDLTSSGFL

NC(=O)c1cnccn1
not listed: [9]
inactive: all other assays above

CC(=O)CC(C)(C)C1CCCCC1
not listed: [8]
inactive: all other assays above

CCC(=O)OC/C=C(\C)CCC=C(C)C
not listed: [9]
inactive: all other assays above

CC(C)(O)C(=O)c1ccc(OCCO)cc1
not listed: [9]
inactive: all other assays above

CC(C)Cc1ccccc1
not listed: [8]
inactive: all other assays above

CCCCCCCCCC(=O)OCC
active: [1] 92.2 µM | [5] 58.8 µM | [9] 63.2 µM
inactive: all other assays above

ClCCOCCOCCCl
inactive: all assays above

O=S(=O)(O)CCCN1CCOCC1
inactive: all assays above

Nc1ccc(O)c(N)c1
active: [5] 14.5 µM | [8] 42.2 µM
inactive: all other assays above

C=C(C)C(N)=O
inactive: all assays above

C=CC(C)CCCC(C)(C)O (stereo not given)
inactive: all assays above

N#CCCNCCC#N
not listed: [6] | [9]
inactive: all other assays above

CCCO
not listed: [6]
inactive: all other assays above

CCCCCCCCOS(=O)(=O)O
not listed: [5] | [9]
inactive: all other assays above

C=C(C)C(=O)OCCN(C)C
not listed: [6]
inactive: all other assays above

CC(C)=CC(=O)O
not listed: [5] | [9]
inactive: all other assays above

CC(=O)OC/C=C(C)/C=C/C=C(C)/C=C/C1=C(C)CCCC1(C)C
not listed: [6] | [9]
inactive: all other assays above

CC(O)CNCC(C)O (stereo not given)
not listed: [5] | [9]
inactive: all other assays above

O=S1(=O)CC(Cl)(Cl)C(Cl)(Cl)C1
active: [3] 2.22 µM | [4] 2.41 µM
not listed: [6] | [9]
inactive: all other assays above

CN(C)CCC=C1c2ccccc2CCc2ccccc21
active: [1] 33.4 µM | [4] 27 µM | [6] 61.2 µM
inactive: [2] | [3] | [7] | [8]

c1coc(CNc2ncnc3nc[nH]c23)c1
not listed: [6] | [8] | [9]
inactive: all other assays above

CC(=O)CCC(=O)O
not listed: [5] | [8] | [9]
inactive: all other assays above

C=C/C(C)=C/C/C=C(\C)CCC=C(C)C
active: [6] 125 µM
inactive: [1] | [2] | [3] | [4] | [7]

CCCCOCC(C)OCC(C)O (stereo not given)
not listed: [6] | [9]
inactive: all other assays above

CC1=CC(C)C(C=O)C(C)C1 (stereo not given) (tested in a mixture with another compound)
not listed: [5] | [9]
inactive: all other assays above

CN(C)c1ccc(C=O)cc1
not listed: [5] | [9]
inactive: all other assays above

O=S(=O)(O)c1cc(S(=O)(=O)O)c2c(N=Nc3ccccc3)c(O)ccc2c1
not listed: [5] | [8] | [9]
inactive: all other assays above

CNC(=C[N+](=O)[O-])NCCSCc1ccc(CN(C)C)o1
not listed: [6] | [8]
inactive: all other assays above

c1ccc2scnc2c1
active: [5] 50.8 µM
not listed: [6]
inactive: all other assays above

CC1(C)[C@H](C=C(Cl)Cl)[C@H]1C(=O)OCc1cccc(Oc2ccccc2)c1
not listed: [5] | [9]
inactive: all other assays above

CC(C)COC(=O)c1ccccc1O
not listed: [5] | [9]
inactive: all other assays above

CC1=CC(O)CC(C)(C)C1 (stereo not given)
active: [5] 44.9 µM
not listed: [6]
inactive: all other assays above

CCCCCCCC1CCCC1=O (stereo not given)
not listed: [6]
inactive: all other assays above

CC(=O)CC(=O)N(C)C
not listed: [5] | [9]
inactive: all other assays above

CC(CCO)CC(C)(C)C (stereo not given)
not listed: [6]
inactive: all other assays above

CCCCCC1CCC(=O)O1 (stereo not given)
not listed: [5] | [9]
inactive: all other assays above

CCC(C)(C)C1CCC(OC)CC1 (stereo not given)
not listed: [5] | [9]
inactive: all other assays above

CC(=O)c1ccc(C)cc1
not listed: [5] | [9]
inactive: all other assays above

O=[N+]([O-])c1cc(N(CCO)CCO)ccc1NCCO
not listed: [6]
inactive: all other assays above

C=CCCCCCCCCC(=O)OCC
not listed: [5] | [9]
inactive: all other assays above

[Na+]
not listed: [6] | [9]
inactive: all other assays above

CC1=CCC(=C(C)C)CC1
not listed: [5] | [9]
inactive: all other assays above

CCCc1ccc(N)cc1
not listed: [5] | [9]
inactive: all other assays above

COC(=O)c1cccc(C(=O)OC)c1
active: [5] 71.4 µM
not listed: [6]
inactive: all other assays above

N#CCCCC(C#N)CCC#N (stereo not given)
not listed: [6]
inactive: all other assays above

CC(=O)Oc1c(C)c(C)c2c(c1C)CC[C@@](C)(CCC[C@H](C)CCC[C@H](C)CCCC(C)C)O2
not listed: [6]
inactive: all other assays above

[O-]/[N+](=N\O)c1ccccc1
not listed: [5]
inactive: all other assays above

CCCCCCCCCCCCCC(=O)OCC
not listed: [5]
inactive: all other assays above

CCCC1CCC(=O)CC1
not listed: [5] | [9]
inactive: all other assays above

CC(=O)c1ccc2ccccc2c1
not listed: [5] | [6] | [9]
inactive: all other assays above

C1=COCCC1
not listed: [5]
inactive: all other assays above

CC(=O)C1C(=O)C=C(C)OC1=O (stereo not given)
not listed: [5]
inactive: all other assays above

CN1CCc2cccc3c2[C@H]1Cc1ccc(O)c(O)c1-3
inactive: [1] | [2] | [7] | [8]
active: [3] 5.76 µM | [4] 18.8 µM | [9] 1.67 µM

CC(=O)Nc1cc(S(=O)(=O)O)cc2cc(S(=O)(=O)O)c(N=Nc3ccccc3)c(O)c12
not listed: [5]
inactive: all other assays above

O=C(C=Cc1ccccc1)OCCCc1ccccc1
not listed: [5]
inactive: all other assays above

CC(=O)OCC=C(C)CCC=C(C)CCC=C(C)C
active: [3] 63.2 µM | [4] 33.4 µM | [6] 48.1 µM | [7] 145 µM
inactive: [1] | [2] | [8] | [9]

CCOC(=O)CC1(C)OCC(C)O1 (stereo not given)
not listed: [5]
inactive: all other assays above

NS(=O)(=O)c1cc(C(=O)O)c(NCc2ccco2)cc1Cl
not listed: [4]
inactive: all other assays above

CC(C)(C)C1CCC(O)CC1 (stereo not given)
not listed: [5]
inactive: all other assays above

CCOC(=O)C(=O)OCC
not listed: [5]
inactive: all other assays above

CCO[Si](CCC#N)(OCC)OCC
not listed: [5] | [9]
inactive: all other assays above

Nc1ccn([C@H]2CC[C@@H](CO)O2)c(=O)n1
not listed: [5] | [9]
inactive: all other assays above

CCn1cc(C(=O)O)c(=O)c2ccc(C)nc21
not listed: [5]
inactive: all other assays above
